# Screening results as filed in PubChem BioAssay.
# In the library only some 5.4% were active in any assay of this set; here they are far more common.
# VACV Venus inh: qHTS for Stage-Specific Inhibitors of Vaccinia Orthopoxvirus: Venus Reporter Primary qHTS | Potency, µM (doses to about 36.5 µM), most hits filed as inhibitors | Vaccinia virus Venus reporter expression, fluorescence | AID 720580, 2013 | hit rate 0.46% among 330,000; calls by dose curve; tested in A549 cells; further: nearly all actives have a fitted effect of over 30% in size
# Lassa entry inh: qHTS for Inhibitors of binding or entry into cells for Lassa Virus | Lassa virus pseudotype entry inhibition, cell reporter | Potency, µM (series often up to 37.9 µM), actives largely listed as inhibitors | hit rate 1.2% among 300,000 | AID 540256, 2011; calls by dose curve; tested in HEK293 cells; further: nearly all actives have a fitted effect of over 50% in size
# Vaccinia mCherry: qHTS for Stage-Specific Inhibitors of Vaccinia Orthopoxvirus: mCherry Reporter Primary qHTS; Vaccinia virus mCherry reporter infection, fluorescence; Potency, µM (doses to about 36.5 µM), hits mostly inhibitors; hit rate 0.63% among 310,000; AID 720579, 2013; calls by dose curve; tested in A549 cells; further: nearly all actives have a fitted effect of over 35% in size
# Sm TGR inh: qHTS Assay for the Inhibitors of Schistosoma Mansoni Peroxiredoxins. Schistosoma mansoni thioredoxin glutathione reductase (TGR), Q962Y6. purified TGR, DTNB reduction, TNB absorbance 405 nm. Potency, µM (highest dose often 114 µM), hits mostly inhibitors. hit rate 3% among 360,000; active means well fitted inhibition curve with a large enough effect; inconclusive means small, poorly fitted or top-dose-only effect; inactive means no such curve, though single readings can be large or run the other way; further: nearly all actives have a fitted effect of over 60% in size
#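 TGR 20 nM + NADPH 100 uM (dispensed conc.), cpd preinc 15 min RT; start with NADPH (500 uM addition) then DTNB (15 mM addition). Kinetic TNB absorbance, 405 nm filter. Four-parameter Hill fit across titration.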
# FMDV inh: High Throughput Screening for Foot and Mouth Disease Virus Antivirals; hit rate 1.2% among 410,000; FMDV antiviral cell-based qHTS; AID 1159524, 2015; Potency, µM (top dose mostly 57.9 µM), actives largely listed as inhibitors; calls by dose curve; tested in HEK293T cells; further: read-out not given here; nearly all actives have a fitted effect of over 45% in size
# Marburg entry inh: qHTS for inhibitors of binding or entry into cells for Marburg Virus | Marburg virus pseudotyped entry inhibition, cell reporter | Potency, µM (top dose mostly 37.8 µM), actives largely listed as inhibitors | hit rate 1.8% among 300,000 | AID 540276, 2011; calls by dose curve; tested in HEK293 cells
# Numbers stand for hits; i = inactive; ? = inconclusive; nt = no result shown; ! = not active in a repeat; [ ] = remark or other dose.
SMILES,VACV Venus inh,Lassa entry inh,Vaccinia mCherry,Sm TGR inh,FMDV inh,Marburg entry inh
COc1ccc(-c2cc3nc(C)c(CCC(=O)N4CCN(c5ccc(F)cc5)CC4)c(C)n3n2)c(OC)c1,?,i,?,i,i,i
CC(=O)N1c2ccccc2CC1C(=O)N1CCN(c2ccccc2F)CC1 (configuration not stated),i,i,i,i,i,nt
COc1ccc(-c2c(C)c3ccc(O)c(CN4CCC(C)CC4)c3oc2=O)cc1OC,i,i,i,i,i,nt
Cc1ccc(/C(=C\CN2CCCC2)c2ccccn2)cc1,i,?,i,i,i,11µM
Cc1cccc(C(=O)N2CCOc3ccc(CN(C)Cc4cc(C5CC5)n[nH]4)cc3C2)n1,i,nt,i,nt,i,nt
Cn1c(=O)c2c(nc(N/N=C/c3cccs3)n2Cc2ccccc2)n(C)c1=O,i,?,i,i,25µM,i
CN(c1ccccc1)S(=O)(=O)c1ccc(NC(=O)c2ccc(F)cc2)cc1,i,?,i,nt,?,17.8µM
Cc1cccc(NCc2nc3ccccc3n2C)c1,i,?,i,i,nt,i
CC(=O)Nc1ccc(S(=O)(=O)Nc2ccc(Cl)cn2)cc1,i,i,i,i,i,?
COc1cc2c(cc1C1C(C#N)=C(N)OC3=C1C(=O)CC(C)(C)C3)OCO2 (configuration not stated),nt,nt,nt,89.1µM,i,nt
COC(=O)[C@H](C)Sc1nc2c(c(=O)n(C)c(=O)n2C)n1CCC(C)C,nt,nt,nt,nt,nt,i
Cc1cc(OCCn2c(C3CC(=O)N(Cc4ccc(F)cc4)C3)nc3ccccc32)ccc1Cl (configuration not stated),i,i,i,i,?,i
O=[N+]([O-])c1ccc(/C=[N+](\[O-])[C@@H]2CCCC[C@@H]2/[N+]([O-])=C/c2ccc([N+](=O)[O-])o2)o1,i,?,i,3.5µM,32µM,?
COc1ccccc1CNc1ncnc2nc[nH]c12,?,i,3.5µM!,i,?,i
COC(=O)c1ccc(Sc2nnnn2-c2ccccc2)c([N+](=O)[O-])c1,i,?,i,?,20µM,?
CC(C)(C)NC(=O)CSc1nc2ccc(NC(=O)CSc3nnnn3Cc3ccccc3)cc2s1,?,?,?,i,14.1µM,8.91µM
Cc1ccc(OCCCCCN2CCOCC2)cc1,i,i,i,i,i,i
O=C([O-])c1ccc(-[n+]2c(-c3ccccc3)cc(-c3ccccc3)cc2-c2ccccc2)cc1,i,nt,i,i,i,nt
O=c1cc(CSc2nnc(-c3cccs3)n2Cc2ccccc2)nc2sc3ccccc3n12,?,i,i,i,16µM,?
CC1(C)CC(=O)C2=C(C1)OC(N)=C(C#N)C2c1ccc2c(c1)OCO2 (configuration not stated),i,i,i,i,i,i
CCN(CC1CCCO1)C(=O)CCc1nnc(Cc2ccc3c(c2)OCO3)o1 (configuration not stated),i,i,i,28.2µM,i,?
CC(N)=NCCCC[C@H](N)C(=O)O,nt,nt,nt,nt,i,nt
O=C(COc1ccc(Cl)cc1Cl)Nc1ccc(Cl)cn1,i,?,i,i[11.4 µM],nt,?
COC(=O)c1ccc(NC(=O)CCn2cnnn2)c(C)c1,i,i,i,i,i,i
Cc1cccc(N2CCN(C(=O)c3ccc(CS(=O)Cc4cccc(Cl)c4)o3)CC2)c1C (configuration not stated),nt,nt,nt,39.8µM,?,nt
SMILES,VACV Venus inh,Lassa entry inh,Vaccinia mCherry,Sm TGR inh,FMDV inh,Marburg entry inh
CCN(CC)CCN1c2ccccc2Sc2ccc3ccccc3c21,i,i,i,i,i,10µM
Cc1cc(OCC(=O)Nc2cccc(S(=O)(=O)N3CCCC3)c2)ccc1Cl,i,?,i,i,i,5µM
CC(=O)Nc1ccc(S(=O)(=O)NCc2cccn2Cc2cccc(C)c2)cc1,i,?,i,i,i,nt
COc1cccc(F)c1C(C[N+](=O)[O-])c1c(N)n(C)c(=O)n(C)c1=O (configuration not stated),nt,nt,nt,i,32µM,nt
C[N+](C)(C)CC[N+]1(C)Cc2c(Cl)c(Cl)c(Cl)c(Cl)c2C1,nt,nt,nt,nt,i,nt
COc1cc2c(NC3CCN(C(C)C)CC3)nc(N3CCCN(C)CC3)nc2cc1OCCOCCN1CCCC1,3.55µM,nt,?,nt,nt,nt
CCOc1cc(/C=N\NC(=O)c2ccc(NC(=O)C(C)(C)C)cc2)ccc1OC(=O)c1cccc(C)c1,nt,6.5µM,nt,i,8.9µM,2.6µM
Cc1cccc(Nc2nc(N)c([N+](=O)[O-])c(N3CC(C)OC(C)C3)n2)c1 (configuration not stated),nt,nt,nt,i,3.2µM,nt
Cn1c(=O)[nH]c(=O)c2c1nc(Sc1nc3ccccc3s1)n2Cc1ccccc1,4µM,i,nt,i,?,?
O=C(O)CCc1ccc(-c2ccc(Br)cc2)n1-c1ccccc1O,i,i,i,i,i,i
O=C1CC(N2CCCN(C3CC(=O)N(c4ccc(F)cc4)C3=O)CC2)C(=O)N1c1ccc(F)cc1 (configuration not stated),?,i,nt,20µM,i,i
CCS(=O)(=O)N1CCc2cc(C(=O)Nc3ccc(OC)c(Cl)c3)ccc21,i,i,i,i,i,?
Cc1cc(C)c(S(=O)(=O)NCC(c2ccco2)N2CCOCC2)c(C)c1 (configuration not stated),i,i,i,i,i,nt
Cc1nc(N(CCO)C2CCCCC2)c2nnn(Cc3ccccc3)c2n1,i,i,i,i,i,10µM
COC(=O)N[C@H](CC(C)=O)c1cccc(F)c1,nt,nt,nt,nt,nt,i
O=C(COC(=O)CCN1C(=O)c2cccc([N+](=O)[O-])c2C1=O)NCc1ccccc1,nt,nt,nt,79.4µM,i,nt
O=c1cnnc(N/N=C/c2ccccn2)[nH]1,i,nt,2.2µM,i,i,nt
COc1ccc(-n2c(COc3cccc(C)c3)nnc2SCC(=O)O)cc1,i,i,i,i,i,i
Cc1ccc(-c2cc(C(=O)Nc3nccs3)c3ccccc3n2)o1,i,?,i,7.08µM,i,?
CCN1CCN(c2nc(Nc3ccc(C)c(C)c3)nc(N)c2[N+](=O)[O-])CC1,i,i,?,i,i,16µM
Cc1cccc2nc(COc3ccc4ccccc4c3Br)cn12,i,?,i,i,i,10µM
COCCn1c(CCC(=O)Nc2ccc(OC)c(OC)c2)nc2cccnc21,i,?,i,i,i,i
COC(=O)c1cnc(Oc2ccc(NC(=O)NC(=O)c3c(F)cccc3F)cc2)cc1C(F)(F)F,i,i,i,i,i,i
O=C(NCc1ccccc1)C(=O)NCC(c1cccs1)S(=O)(=O)c1cccs1 (configuration not stated),i,?,i,?,i,nt
